Laboratory results as given in the supplement of paper PMC9694430.

Columns and labels:
Assay in all cases: thermal shift delta Tm vs DMSO control; higher = stronger stabilization (binding)
Settings in all cases: 12.5 µM; protein concentration 2 µM
LOC_OS01G01410-cb001 = test system: LOC_OS01G01410-cb001
Outline: (§1)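 Rice kinase domain constructs, made in E. coli and purified, were placed in 96-well plates at 2 μM in 19.5 μl of 100 mM potassium phosphate pH 7.5, 150 mM NaCl, 10% glycerol and 5 × SYPRO Orange, with compound in DMSO. A temperature ramp from 25°C to 95°C at 0.05°C/s was used for differential scanning fluorimetry. The melting temperature shift is a triplicate mean compared with DMSO-only protein, derived from Boltzmann fits.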

LOC_OS01G02750-cb003 = test system: LOC_OS01G02750-cb003
Outline: as §1

LOC_OS01G10900-cb004 = test system: LOC_OS01G10900-cb004
Outline: as §1

LOC_OS01G13800-cb001 = test system: LOC_OS01G13800-cb001
Outline: as §1

LOC_OS01G14860-cb001 = test system: LOC_OS01G14860-cb001
Outline: as §1

LOC_OS01G21960-cb002 = test system: LOC_OS01G21960-cb002
Outline: as §1

LOC_OS01G39600-cb002 = test system: LOC_OS01G39600-cb002
Outline: as §1

LOC_OS01G48390-cb002 = test system: LOC_OS01G48390-cb002
Outline: as §1

LOC_OS01G51400-cb002 = test system: LOC_OS01G51400-cb002
Outline: as §1

LOC_OS01G52050-cb004 = test system: T1, LOC_OS01G52050-cb004
T1 sequence (whole entry): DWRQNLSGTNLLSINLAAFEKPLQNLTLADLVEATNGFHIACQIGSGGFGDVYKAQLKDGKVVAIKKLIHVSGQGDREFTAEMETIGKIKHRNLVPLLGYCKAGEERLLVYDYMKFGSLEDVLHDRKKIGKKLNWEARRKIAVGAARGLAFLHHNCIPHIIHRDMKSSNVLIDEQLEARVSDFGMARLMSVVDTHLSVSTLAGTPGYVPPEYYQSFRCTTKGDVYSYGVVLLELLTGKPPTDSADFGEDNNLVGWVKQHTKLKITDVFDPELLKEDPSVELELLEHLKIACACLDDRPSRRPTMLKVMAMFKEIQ
Outline: as §1
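Also: purified Escherichia coli-expressed rice kinase domain construct.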

Compound	thermal shift delta Tm (LOC_OS01G01410-cb001) [°C]	thermal shift delta Tm (LOC_OS01G02750-cb003) [°C]	thermal shift delta Tm (LOC_OS01G10900-cb004) [°C]	thermal shift delta Tm (LOC_OS01G13800-cb001) [°C]	thermal shift delta Tm (LOC_OS01G14860-cb001) [°C]	thermal shift delta Tm (LOC_OS01G21960-cb002) [°C]	thermal shift delta Tm (LOC_OS01G39600-cb002) [°C]	thermal shift delta Tm (LOC_OS01G48390-cb002) [°C]	thermal shift delta Tm (LOC_OS01G51400-cb002) [°C]	thermal shift delta Tm (LOC_OS01G52050-cb004) [°C]
C=CC(=O)N1CC[C@@H](Oc2nc(Nc3ccc(N4CCC(N5CCN(C)CC5)CC4)cc3)c(C(N)=O)nc2CC)C1 [Naquotinib(ASP8273)]	5.21	1.59	4.44	-0.4	4.17	2.68	1.51	3.38	-0.03	2.34
CN1CCC(Nc2nc(Nc3ccc(Oc4ccccc4)cc3)c3c(=O)[nH]cc(Br)c3n2)CC1	1.56	2.82	0.27	0.59	2.99	2.71	0.76	2.51	0.72	4.93
Cc1ccc(C(=O)Nc2ccc(CN3CCN(C)CC3)c(C(F)(F)F)c2)cc1C#Cc1cnc2[nH]ncc2c1 [GZD824 Dimesylate]	4.32	3.52	5.49	-0.24	6.49	1.24	22.8	2.71	0.45	3.71
Nc1ncc(-c2ccnc(Nc3ccncc3)n2)c(CC2CC2)n1	0.71	1.52	1.79	0.81	2.55	0.87	0.29	0.57	0.15	0.96
CC(=O)Nc1cccc(-n2c(=O)n(C3CC3)c(=O)c3c(Nc4ccc(I)cc4F)n(C)c(=O)c(C)c32)c1	0.31	1.28	0.15	0.06	0.12	0.5	-0.55	0.45	0	0.63
CCOc1cc(N2CCC(O)CC2)ccc1Nc1ncc2c(n1)N(C)c1ccccc1C(=O)N2C	0.48	0.5	0.7	-0.03	0.03	0.41	-0.54	0.04	0.06	-0.47
Cc1ccccc1-n1c(Cn2nc(-c3cccc(O)c3)c3c(N)ncnc32)nc2cccc(C)c2c1=O	0.31	0.33	0.02	-0.2	-0.04	0.03	-0.15	0.39	0.33	
CN(C)CCCn1cc(C2=C(c3c[nH]c4ccccc34)C(=O)NC2=O)c2ccccc21	0.25	0.71	0.3	0.25	1.17	2.73	0.78	-0.07	0.26	-0.04
CC1(COc2ccc3c(c2)ncn3-c2ccc3cccc(N4CCC(N)CC4)c3n2)COC1	1.38	7.03	1.43	-0.87	1.96	3.78	2.31	0.25	0.13	11.9
CCOc1cn(-c2ccc(F)cc2C)nc1C(=O)Nc1ccc(Oc2ccnc3cc(OC)c(OC)cc23)c(F)c1	0.08	1.86	0.01	-0.07	0.5	-0.29	0.58	0.48	0.45	2.08
S=C(NCc1ccc2c(c1)OCO2)N1CCN(c2ncnc3c2oc2ccccc23)CC1 [Amuvatinib (MP-470)]	0.66	-0.56	0.77	1.03	0.42	0.46	0.21	0.88	0.31	1.3
C[C@@H]1CN(C(=O)c2ccc(NC(=O)c3cc(O[C@H](C)c4c(Cl)ccc(F)c4Cl)c(N)nn3)cc2)C[C@H](C)N1 [Ensartinib (X-396)]	2.83	1.44	2.67	-0.39	0.08	0.04	0.4	5.02	-0.19	3.28
Cn1c(=O)c(Oc2ccc(F)cc2F)cc2cnc(NC(CCO)CCO)nc21	0.37	0.46	1.21	0.21	0.44	0.89	0.22	-0.01	-0.14	0.02
COc1ccc(Cl)c(Nc2nc3ccccc3nc2NS(=O)(=O)c2cccc(NC(=O)C(C)(C)N)c2)c1 [Pilaralisib (XL147)]	1.63	2.16	0.29	1.9	1.53	0.73	2.65	1.05	1.3	4.64
NC(=O)c1ccc2nc(-c3ccc(Oc4ccc(Cl)cc4)cc3)[nH]c2c1 [Chk2 Inhibitor II (BML-277)]	0.54	1.86	2.68	-0.46	0.95	0.75	0.45	1.43	0.88	1.84
Cc1ccc(CNc2ncnc3ccc(-c4ccc(CO)o4)cc23)o1	0.69	1.49	0.39	-0.33	0.56	0.93	0.85	0.79	0.24	1.21
Cn1cnc2c(F)c(Nc3ccc(Br)cc3F)c(C(=O)NOCCO)cc21	0.1	0.45	0.02	-0.05	0.19	0.38	0.61	0.43	0.53	0.01
Cc1nc2c(-c3cnc(N)nc3)nc(N3CCOCC3)nc2n1C(C)C	0.02	0.81	0.35	0.04	-0.18	0.83	1.29	0.44	0.69	
Cc1ncc(CO)c(CO)c1O [Pyridoxine]	-0.03	0.64	0.29	-0.11	0.24	0.13	-0.13	0.22	0.06	4.05
Cc1cc(Nc2cc(N3CCN(C)CC3)nc(Sc3ccc(NC(=O)C4CC4)cc3)n2)n[nH]1 [Tozasertib (VX-680, MK-0457)]	6.12	6.08	2.83	0.07	1.86	1.49	10.2	3.05	0.88	1.66

Compound	thermal shift delta Tm (LOC_OS01G01410-cb001) [°C]	thermal shift delta Tm (LOC_OS01G02750-cb003) [°C]	thermal shift delta Tm (LOC_OS01G10900-cb004) [°C]	thermal shift delta Tm (LOC_OS01G13800-cb001) [°C]	thermal shift delta Tm (LOC_OS01G14860-cb001) [°C]	thermal shift delta Tm (LOC_OS01G21960-cb002) [°C]	thermal shift delta Tm (LOC_OS01G39600-cb002) [°C]	thermal shift delta Tm (LOC_OS01G48390-cb002) [°C]	thermal shift delta Tm (LOC_OS01G51400-cb002) [°C]	thermal shift delta Tm (LOC_OS01G52050-cb004) [°C]
CN(C)C[C@@H]1CCn2cc(c3ccccc32)C2=C(C(=O)NC2=O)c2cn(c3ccccc23)CCO1	1.3	0.71	0.95	1.16	2.41	2.83	2.85	0.62	-0.02	-0.62
O=C(O)CCC(=O)Nc1ccc(Br)cn1 [Bikinin]	0.12	0.77	-0.24	0.21	1.54	0.85	-0.26	0.5	0.37	0.34
CNC(=O)Nc1ccc(-c2nc(N3CC4CCC(C3)O4)c3cnn(C4CCC5(CC4)OCCO5)c3n2)cc1	0.49	1.08	0.69	0.32	0.37	1.21	-0.16	0.79	0.4	0.38
Cc1cc(N2CCOCC2)cc2[nH]c(-c3c(NC[C@@H](O)c4cccc(Cl)c4)cc[nH]c3=O)nc12	4.78	2.98	-0.47	0.09	1.24	1.2	2.56	1.43	0.28	3.88
Cc1ccc(Nc2cc(N[C@@H]3CCCC[C@@H]3N)nnc2C(N)=O)nc1C	1.14	1.56	0.34	0.15	4.3	1.71	0.06	0.5	0.36	4.19
COc1cc2nccc(Oc3ccc(NC(=O)Nc4cc(C)on4)c(Cl)c3)c2cc1OC [Tivozanib (AV-951)]	1.87	1.12	1.76	0.05	0.65	0.54	-0.67	1.22	-0.16	6.73
Oc1cc(O)cc(/C=C/c2ccc(O)c(O)c2)c1 [Piceatannol]	1.39	1.52	0.74	1	1.02	-0.47	1.51	1.02	0.39	1.1
Cn1cc(-c2ccc(F)c(C(F)(F)F)c2)nc1C1CCN(c2ncnc3[nH]ncc23)CC1	0.43	0.52	0.51	0.16	1.8	0.54	0.71	0.47	-0.2	0.39
Cc1c(NC(=O)c2ccc(C(C)(C)C)cc2)cccc1-c1cn(C)c(=O)c(Nc2ccc(C(=O)N3CCOCC3)cc2)n1	0.18	0.71	-1.08	0.18	-0.01	0.66	2.2	0.86	0.2	-0.23
CN(c1ccccc1CNc1nc(Nc2ccc3c(c2)CC(=O)N3)ncc1C(F)(F)F)S(C)(=O)=O	2.5	7.01	2.35	0.34	5.2	2.72	8.33	3.62	1.93	8.95
CCn1c(-c2nonc2N)nc2c(C#CC(C)(C)O)ncc(OC[C@H]3CCCNC3)c21	1.38	0.87	0.42	0.37	3.95	0.53	0.32	0.07	0.09	0.04
Nc1nc2cc(-c3ccc4ncc(C(=O)N5CCOCC5)n4c3)ccc2o1 [Serabelisib (INK-1117,MLN-1117,TAK-117)]	0.8	1.57	2.36	0.43	1.16	0.81	0.1	0.39	0.34	3.87
O=C(NCCO)c1cccc(-c2cc(Nc3ccc(OC(F)(F)F)cc3)ncn2)c1	0.32	0.32	0.34	0.62	1.32	0.44	0.3	2.99	0.2	1.46
O=S(=O)(NCCNC/C=C/c1ccc(Br)cc1)c1cccc2cnccc12	0.28	0.92	3.17	0.66	0.58	1.16	0.27	1.8	0.23	0.48
Nc1ncnc2n[nH]c(Nc3ccc(F)cc3)c12	1.74	1.17	1.94	-0.28	0.76	1.31	2.02	1.2	0.33	1.46
CN1c2ccccc2C(=O)Nc2cnc(Nc3ccc(N4CCC(O)CC4)cc3)nc21	0.94	1.24	3	-0.58	0.36	0.64	0.1	0.29	0.1	0.63
CN1CCN(CCOc2cc(OC3CCOCC3)c3c(Nc4c(Cl)ccc5c4OCO5)ncnc3c2)CC1 [Saracatinib (AZD0530)]	0.88	0.03	0.58	0.11	0.28	0.14	-0.05	0.23	0.26	1.72
CC(C)CC(=O)Nc1n[nH]c2c1CN(C(=O)C1CCN(C)CC1)C2(C)C	0.12	1.36	0.4	0.44	6.4	1.05	-0.1	0.75	0.45	0.59
COC(=O)c1ccc2c(c1)NC(=O)/C2=C(\Nc1ccc(N(C)C(=O)CN2CCN(C)CC2)cc1)c1ccccc1 [Nintedanib (BIBF 1120)]	2.25	-0.82	0.18	-0.11	1.18	0.47	1.74	1.19	0.18	1.07
